Data on 58 compounds can be found in PubChem BioAssay AID652115 (Broad Institute, 2013).

Structures are written as SMILES. Hit rate of the full screen: of about 330,000 compounds, about 3,800 (1.2%) were called active. Cut-off read from the data, not from the text of the source: active = inhibition above about 15%; inconclusive = no clear call, values can overlap the other calls; inactive = below that. Many of the other results were omitted from the sample, so actives are more common in it than they were.

NAD-dependent protein deacylase sirtuin-5, mitochondrial (Homo sapiens), sequence (Q9NXA8 whole entry, looked up): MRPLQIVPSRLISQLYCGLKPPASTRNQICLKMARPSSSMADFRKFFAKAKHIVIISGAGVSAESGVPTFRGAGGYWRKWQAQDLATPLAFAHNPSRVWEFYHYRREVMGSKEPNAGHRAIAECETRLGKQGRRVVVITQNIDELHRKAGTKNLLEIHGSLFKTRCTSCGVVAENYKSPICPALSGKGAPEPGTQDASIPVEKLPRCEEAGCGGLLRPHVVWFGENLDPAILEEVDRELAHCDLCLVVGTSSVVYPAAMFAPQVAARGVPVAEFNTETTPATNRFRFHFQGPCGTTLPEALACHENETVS

The experiment has as its target NAD-dependent protein deacylase sirtuin-5, mitochondrial (Homo sapiens) (UniProt Q9NXA8). The experiment can be described thus: SIRT5 desuccinylase inhibitors, primary screen, biochemical, fluorescence imaging, single point, set 5 (AID 652115). The conditions noted are these: Purified SirT5, succinyl-peptide AMC, trypsin-coupled fluorescence; at 15 µM; hits give high values.
Broadly, the inhibition is the drop in the measured response relative to a control, in per cent. Consider `Clc1ccc(Nc2ccc3ccccc3n2)cc1`, for which the inhibition is -0.101% (inactive).

`CCCNC(=O)N[C@@H]1C=C[C@H](CC(=O)NC2CCC2)O[C@H]1CO`: the inhibition was -0.778% (inactive).

Consider `Cc1noc(C)c1S(=O)(=O)N(C)C[C@H]1Oc2ccc(NC(=O)C3CC3)cc2C(=O)N([C@H](C)CO)C[C@@H]1C`, for which the inhibition was 20.9% (active).

Regarding `C[C@H]1CN([C@@H](C)CO)C(=O)Cc2cc(NC(=O)Cn3cnnn3)ccc2O[C@H]1CN(C)Cc1ccc(C(=O)O)cc1`, the inhibition is 18% (active).

For the compound `O=C(N/N=C/c1ccco1)c1ccc(NC(=O)C2CC2)cc1`, the inhibition is 0.297% (inactive).

Turning to `O=C(C[C@H]1CC[C@H]2[C@@H](COC[C@@H](O)CN2Cc2nccs2)O1)NCc1ccccc1Cl`, the inhibition was 16.4% (active).

Regarding `C[C@@H]1CN([C@@H](C)CO)S(=O)(=O)c2ccc(C#CCC3CCCC3)cc2O[C@H]1CN(C)Cc1ccc(C(=O)O)cc1`, the inhibition was 17.1% (active).

As for `Cc1ccc2nc(CN(C)C(=O)[C@@H](Cc3ccccc3)NC(=O)[C@H]3O[C@@H](n4ccc(=O)[nH]c4=O)[C@H](O)[C@@H]3O)[nH]c2c1`, the inhibition was 0.009% (inactive).

For `CCCC#Cc1ccc2c(c1)O[C@@H](CN(C)S(=O)(=O)c1cccc(OC)c1)[C@H](C)CN([C@@H](C)CO)S2(=O)=O`, the inhibition is 0.047% (inactive).

Regarding `COc1ccc2c3c(n(C)c2c1)[C@H](CO)N(C(C)=O)CC31CCN(Cc2cccnc2)CC1`, the inhibition is -0.634% (inactive).

Take `CN(C)S(=O)(=O)c1ccc(C(=O)NCCN=C2NS(=O)(=O)c3ccccc32)cc1`: the inhibition was 15.2% (active).

In the case of `O=C(C[C@@H]1CC[C@H](NC(=O)Nc2ccc(F)cc2)[C@H](CO)O1)NCc1ccccn1`, the inhibition was 1.52% (inactive).

Turning to `C[C@H]1CCCCO[C@@H](CN(C)C(=O)C2CCCCC2)[C@@H](C)CN([C@@H](C)CO)C(=O)c2cc(NS(=O)(=O)c3cccs3)ccc2O1`, the inhibition is 8.81% (inactive).

For the compound `COc1ccc(CN(C)C[C@H]2Oc3c(NS(=O)(=O)c4ccc(Cl)cc4)cccc3C(=O)N([C@H](C)CO)C[C@@H]2C)cc1`, the inhibition was -1.84% (inactive).

As to `CCNC(=O)[C@@H]1[C@@H](CO)[C@@H]2Cn3c(ccc(C4=CCCC4)c3=O)[C@H]1N2Cc1ccccc1`, the inhibition is -12.8% (inactive).

For the compound `O=C(c1ccc(F)cc1)N1CC(=O)N2[C@@H](CO)[C@H](c3ccc(C4=CCCC4)cc3)[C@@H]2C1`, the inhibition is -4.25% (inactive).

For the compound `COCC(=O)Nc1ccc2c(c1)OC[C@@H](C)N(Cc1ccccn1)C[C@H](C)[C@@H](OC)CN(C)C2=O`, the inhibition is -1.91% (inactive).

With `C[C@H](CO)N1C[C@H](C)[C@H](CN(C)C(=O)Nc2ccc3c(c2)OCO3)Oc2cc(C#Cc3ccncc3)ccc2S1(=O)=O`, the inhibition is -1.42% (inactive).

With `NC(=O)c1ccc(Nc2ccc3nonc3c2[N+](=O)[O-])cc1`, the inhibition was 2.49% (inactive).

With `CCC(=O)N(C)C[C@@H]1Oc2ncc(C#CCC3CCCC3)cc2C(=O)N([C@@H](C)CO)C[C@H]1C`, the inhibition was 2.53% (inactive).

In the case of `O=C(C[C@@H]1C[C@@H]2c3cc(NC(=O)Nc4ccc(F)cc4)ccc3O[C@@H]2[C@H](CO)O1)NCC(F)(F)F`, the inhibition was -3.74% (inactive).

As to `C[C@@H]1CN([C@@H](C)CO)S(=O)(=O)c2ccc(/C=C/c3ccccc3)cc2O[C@H]1CN(C)C(=O)Nc1cc(F)ccc1F`, the inhibition was -3.9% (inactive).

Consider `COCC(=O)N1CC2(C1)[C@@H](c1ccc(-c3cccc(F)c3)cc1)[C@@H](CO)N2C(=O)COC`, for which the inhibition is -1.31% (inactive).

Turning to `CN(Cc1ccccc1F)C[C@H]1[C@@H](c2ccccc2)[C@@H](CO)N1S(C)(=O)=O`, the inhibition was 0.402% (inactive).

As for `CC(Oc1ccc(F)cc1F)C(=O)/C=C/N(C)C` (stereo not drawn), the inhibition was 38.2% (active).

As for `CN1c2ccc(C3=CCCCC3)cc2[C@@H]2[C@@H](CCN2C(=O)Nc2cc(F)ccc2F)[C@@H]1CO`, the inhibition was 1.41% (inactive).

Consider `O=C(C[C@@H]1CC[C@H](NC(=O)c2ccncc2)[C@@H](CO)O1)Nc1ccc(-c2ccccc2)cc1`, for which the inhibition is -3.04% (inactive).

As to `O=C(Cc1ccccc1)N1C[C@H]2[C@@H](c3ccccc31)[C@H](CO)N2C(=O)c1ccc(F)cc1`, the inhibition is 0.689% (inactive).

Regarding `Cc1noc(C)c1NC(=O)N(C)C[C@@H]1Oc2cc(C#CCC(C)C)ccc2S(=O)(=O)N([C@H](C)CO)C[C@@H]1C`, the inhibition is 10.8% (inactive).

For `C[C@H](CO)N1C[C@H](C)[C@H](CN(C)C(=O)CCC(F)(F)F)OCCCC[C@H](C)Oc2ccc(NS(=O)(=O)c3ccc(F)cc3)cc2C1=O`, the inhibition is 6.37% (inactive).

Take `O=C(C[C@H]1C=C[C@H](NC(=O)Cc2ccccn2)[C@@H](CO)O1)NCCc1ccccc1`: the inhibition is 6.76% (inactive).

As to `C[C@@H]1CN([C@H](C)CO)C(=O)Cc2cc(NC(=O)Cc3ccccc3)ccc2O[C@H]1CN(C)Cc1ccc(Oc2ccccc2)cc1`, the inhibition was 11.3% (inactive).

With `COc1cccc(-c2cnc3c(c2)C(=O)N([C@H](C)CO)C[C@H](C)[C@@H](CN(C)Cc2ccc(C(=O)O)cc2)O3)c1`, the inhibition was -2.74% (inactive).

As for `CC(C)NC(=O)N1[C@@H]2c3ccc(-c4ccc(F)cc4)c(=O)n3C[C@@H]2[C@@H](CO)[C@@H]1C(=O)N1CCOCC1`, the inhibition is -2.98% (inactive).

Consider `CN(C)CC(=O)N[C@@H]1C[C@@H]2O[C@H](CO)CC[C@@H]2O[C@@H]1CCc1ccc(C#Cc2ccccc2)cc1`, for which the inhibition is -2.33% (inactive).

Consider `COc1ccc(S(=O)(=O)Nc2ccc3c(c2)C(=O)N([C@H](C)CO)C[C@@H](C)[C@H](CN(C)S(=O)(=O)c2ccc(Cl)cc2)OCCCC[C@@H](C)O3)cc1`, for which the inhibition was 13.8% (inactive).

Take `C[C@@H](NC(=O)C[C@H]1C=C[C@@H](NC(=O)CN2CCOCC2)[C@@H](CO)O1)c1ccccc1`: the inhibition is 0.512% (inactive).

As to `COc1ccc(NC(=O)Nc2cccc3c2O[C@H](CN(C)S(=O)(=O)c2cccs2)[C@H](C)CN([C@@H](C)CO)C3=O)cc1`, the inhibition is 1.18% (inactive).

For the compound `CCc1nnc(NS(=O)(=O)c2ccc(NC(=S)NC(=O)c3cccs3)cc2)s1`, the inhibition was 19.1% (active).

Consider `CCOC1=C2[C@@H](CN(S(=O)(=O)c3ccc(C)cc3)[C@H]2c2ccccc2F)[C@H]2C(=O)N(Cc3ccccc3)C(=O)[C@H]2C1`, for which the inhibition was 10.7% (inactive).

Regarding `Cc1scc(C(=O)NNC(=S)NCc2ccccc2)c1C`, the inhibition was -0.205% (inactive).

With `COc1ccc(Br)cc1/C=N/Nc1ccc(Cl)c(C(=O)O)c1`, the inhibition was -8.87% (inactive).

As for `CN1c2ccc(C3=CCCCC3)cc2[C@@H]2[C@@H](CCN2S(=O)(=O)c2ccccc2F)[C@H]1CO`, the inhibition is 3.11% (inactive).

On to `O=C(O)C(c1ccccc1)N1C(=O)/C(=C\c2ccc(-c3cccc(Cl)c3)o2)SC1=S` (stereo not drawn), for which the inhibition is 43.9% (active).

Regarding `COc1ccc2c3c([nH]c2c1)[C@H](CO)N(C(=O)c1ccccc1)CC31CN(C(=O)Nc2cccc(F)c2)C1`, the inhibition was 1.05% (inactive).

Turning to `C[C@@H]1CN([C@H](C)CO)C(=O)c2cc(C#CCC3CCCC3)cnc2O[C@H]1CN(C)Cc1ccccn1`, the inhibition is -6.11% (inactive).

Consider `O=C(C[C@@H]1CC[C@H]2[C@@H](COC[C@@H](O)CN2C(=O)Nc2ccc(F)cc2)O1)NCC1CC1`, for which the inhibition is 2.85% (inactive).

Turning to `N#C[C@@H]1[C@@H](c2ccccc2C2=CCCC2)[C@H](CO)N1C(=O)NC1CCCC1`, the inhibition was 1.76% (inactive).

Regarding `CN(Cc1cccc2ncccc12)C(=O)CC1C(=O)NCCN1Cc1ccc(F)cc1` (stereo not drawn), the inhibition was 7.41% (inactive).

For the compound `O=S1(=O)CC(N2CCN(CCO)CC2)CN1Cc1cn(Cc2ccc(Cl)cc2)nn1` (stereo not drawn), the inhibition was 32.8% (active).

As to `COc1ccccc1OCC(=O)O/N=C(\N)c1ccccn1`, the inhibition is 0.993% (inactive).

For the compound `Cc1noc(C)c1NC(=O)Nc1ccc2c(c1)C(=O)N([C@@H](C)CO)C[C@@H](C)[C@H](CN(C)C)O2`, the inhibition is -1.93% (inactive).

Regarding `COc1ccc(C(=O)OCC(=O)c2ccc(C)c(S(=O)(=O)N3CCOCC3)c2)cc1OC`, the inhibition is 25.2% (active).

As for `Cc1ccc(NC(=O)c2csc3c2CCCC3)cc1`, the inhibition is -2.6% (inactive).

Consider `COc1ccc(CN(C)C[C@H]2Oc3c(NS(=O)(=O)c4ccc(C)cc4)cccc3C(=O)N([C@@H](C)CO)C[C@@H]2C)cc1`, for which the inhibition was -2.22% (inactive).

As to `Cc1cccc(-n2c(C)cc(/C=N\NC(=O)c3cccs3)c2C)c1`, the inhibition was -1.07% (inactive).

Consider `Cc1ccc(C(=O)NCC(=O)NCc2cc(=O)n(C)c(=O)n2C)cc1`, for which the inhibition was 31.9% (active).

For `O=C(NNc1ncnc2c1cnn2-c1ccccc1)c1ccco1`, the inhibition is 16.9% (active).
